Test results published in the supplement of paper PMC12067093, “Discovery and optimisation of a covalent ligand for TRIM25 and its application to targeted protein ubiquitination” (Chemical Science, 2025).
The full data set covers some 21,000 targets. This sample favours those with the largest changes.

Compound: Cc1cc(ccc1-c1ccccc1)C(=O)N1CCCN(CC1)C(=O)CCl [compound 10]
Assay: probe-labelled cysteine peptide fold change vs DMSO (competition) (log2 fold change); higher = less target engagement (more negative = stronger competition)
Conditions: THP-1, incubation time: 4 h
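Also: competitive profiling in live THP-1 cells: cysteine peptides tagged with an iodoacetamide desthiobiotin (IA-DTB) probe, intensity after compound treatment relative to DMSO-treated cells.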

Chain of UniProt O15050 (O15050 whole entry, looked up): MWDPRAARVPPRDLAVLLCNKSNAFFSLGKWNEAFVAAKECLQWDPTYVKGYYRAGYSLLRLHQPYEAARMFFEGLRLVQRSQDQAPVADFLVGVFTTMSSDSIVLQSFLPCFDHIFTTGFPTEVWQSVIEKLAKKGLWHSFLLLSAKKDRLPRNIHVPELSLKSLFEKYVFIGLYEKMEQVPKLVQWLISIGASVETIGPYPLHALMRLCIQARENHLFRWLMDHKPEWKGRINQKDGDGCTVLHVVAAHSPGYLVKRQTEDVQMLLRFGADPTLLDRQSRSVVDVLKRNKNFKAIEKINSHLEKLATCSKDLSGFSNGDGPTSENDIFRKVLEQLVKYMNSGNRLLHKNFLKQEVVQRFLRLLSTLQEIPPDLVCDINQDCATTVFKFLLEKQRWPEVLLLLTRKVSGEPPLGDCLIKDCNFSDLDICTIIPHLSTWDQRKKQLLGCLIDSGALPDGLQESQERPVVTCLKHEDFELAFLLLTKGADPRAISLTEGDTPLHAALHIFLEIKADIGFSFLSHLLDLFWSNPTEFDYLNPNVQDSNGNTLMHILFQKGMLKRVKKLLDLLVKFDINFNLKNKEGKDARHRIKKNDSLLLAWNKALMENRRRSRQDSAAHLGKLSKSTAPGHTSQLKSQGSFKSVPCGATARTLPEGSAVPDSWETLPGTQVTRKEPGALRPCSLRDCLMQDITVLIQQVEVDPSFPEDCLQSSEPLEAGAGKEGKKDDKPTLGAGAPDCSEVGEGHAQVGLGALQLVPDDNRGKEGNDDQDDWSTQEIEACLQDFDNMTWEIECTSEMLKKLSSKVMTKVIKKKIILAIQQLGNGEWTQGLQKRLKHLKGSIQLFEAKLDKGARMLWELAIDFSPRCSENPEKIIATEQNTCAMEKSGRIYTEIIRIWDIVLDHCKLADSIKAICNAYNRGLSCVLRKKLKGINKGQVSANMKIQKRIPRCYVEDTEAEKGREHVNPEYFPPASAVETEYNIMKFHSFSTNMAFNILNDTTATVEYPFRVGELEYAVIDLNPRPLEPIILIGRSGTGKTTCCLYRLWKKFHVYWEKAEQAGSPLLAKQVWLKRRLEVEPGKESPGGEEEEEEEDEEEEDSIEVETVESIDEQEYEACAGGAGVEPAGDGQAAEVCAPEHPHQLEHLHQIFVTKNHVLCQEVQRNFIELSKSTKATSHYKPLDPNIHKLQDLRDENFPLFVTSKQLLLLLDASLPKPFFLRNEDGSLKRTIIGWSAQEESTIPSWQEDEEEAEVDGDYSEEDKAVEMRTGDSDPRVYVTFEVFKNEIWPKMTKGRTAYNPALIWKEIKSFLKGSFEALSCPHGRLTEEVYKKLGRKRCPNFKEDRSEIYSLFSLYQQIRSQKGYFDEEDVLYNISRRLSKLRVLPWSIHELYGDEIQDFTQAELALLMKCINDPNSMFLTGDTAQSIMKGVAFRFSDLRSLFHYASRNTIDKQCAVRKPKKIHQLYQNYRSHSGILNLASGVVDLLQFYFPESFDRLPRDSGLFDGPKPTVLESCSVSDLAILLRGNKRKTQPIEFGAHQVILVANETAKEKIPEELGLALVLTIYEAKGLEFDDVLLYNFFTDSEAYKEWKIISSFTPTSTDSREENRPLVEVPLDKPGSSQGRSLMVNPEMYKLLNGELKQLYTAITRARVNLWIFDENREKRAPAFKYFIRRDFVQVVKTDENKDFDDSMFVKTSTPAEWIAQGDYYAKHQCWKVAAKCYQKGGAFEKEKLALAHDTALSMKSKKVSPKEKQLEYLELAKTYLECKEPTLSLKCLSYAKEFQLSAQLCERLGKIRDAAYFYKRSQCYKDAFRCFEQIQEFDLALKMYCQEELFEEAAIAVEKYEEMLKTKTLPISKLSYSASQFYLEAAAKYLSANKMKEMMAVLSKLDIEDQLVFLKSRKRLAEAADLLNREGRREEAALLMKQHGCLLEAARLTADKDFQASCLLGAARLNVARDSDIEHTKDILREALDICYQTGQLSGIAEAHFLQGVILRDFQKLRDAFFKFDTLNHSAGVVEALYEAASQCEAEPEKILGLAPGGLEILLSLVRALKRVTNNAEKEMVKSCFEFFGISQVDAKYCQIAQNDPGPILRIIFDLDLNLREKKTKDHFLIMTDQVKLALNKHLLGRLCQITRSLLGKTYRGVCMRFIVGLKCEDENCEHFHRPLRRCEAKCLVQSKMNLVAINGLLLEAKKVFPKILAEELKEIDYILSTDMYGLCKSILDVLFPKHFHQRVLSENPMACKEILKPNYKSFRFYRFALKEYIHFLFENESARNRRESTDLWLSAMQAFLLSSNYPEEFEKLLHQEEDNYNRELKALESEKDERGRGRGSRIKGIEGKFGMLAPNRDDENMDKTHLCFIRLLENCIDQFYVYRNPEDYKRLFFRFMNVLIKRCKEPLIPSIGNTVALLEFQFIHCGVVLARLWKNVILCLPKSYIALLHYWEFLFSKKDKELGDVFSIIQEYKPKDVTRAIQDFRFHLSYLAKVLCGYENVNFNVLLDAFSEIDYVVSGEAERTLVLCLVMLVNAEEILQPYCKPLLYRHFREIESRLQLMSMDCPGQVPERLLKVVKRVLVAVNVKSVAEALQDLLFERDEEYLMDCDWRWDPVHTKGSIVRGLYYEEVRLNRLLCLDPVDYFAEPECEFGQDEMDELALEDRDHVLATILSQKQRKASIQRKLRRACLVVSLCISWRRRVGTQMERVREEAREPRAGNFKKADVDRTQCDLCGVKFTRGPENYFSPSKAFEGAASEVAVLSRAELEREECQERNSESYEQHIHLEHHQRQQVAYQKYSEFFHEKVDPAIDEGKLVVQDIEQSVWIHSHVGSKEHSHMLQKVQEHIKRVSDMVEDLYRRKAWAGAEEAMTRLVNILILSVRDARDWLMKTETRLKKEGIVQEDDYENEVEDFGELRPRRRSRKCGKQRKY
Chain of UniProt Q14694 (Q14694 whole entry, looked up): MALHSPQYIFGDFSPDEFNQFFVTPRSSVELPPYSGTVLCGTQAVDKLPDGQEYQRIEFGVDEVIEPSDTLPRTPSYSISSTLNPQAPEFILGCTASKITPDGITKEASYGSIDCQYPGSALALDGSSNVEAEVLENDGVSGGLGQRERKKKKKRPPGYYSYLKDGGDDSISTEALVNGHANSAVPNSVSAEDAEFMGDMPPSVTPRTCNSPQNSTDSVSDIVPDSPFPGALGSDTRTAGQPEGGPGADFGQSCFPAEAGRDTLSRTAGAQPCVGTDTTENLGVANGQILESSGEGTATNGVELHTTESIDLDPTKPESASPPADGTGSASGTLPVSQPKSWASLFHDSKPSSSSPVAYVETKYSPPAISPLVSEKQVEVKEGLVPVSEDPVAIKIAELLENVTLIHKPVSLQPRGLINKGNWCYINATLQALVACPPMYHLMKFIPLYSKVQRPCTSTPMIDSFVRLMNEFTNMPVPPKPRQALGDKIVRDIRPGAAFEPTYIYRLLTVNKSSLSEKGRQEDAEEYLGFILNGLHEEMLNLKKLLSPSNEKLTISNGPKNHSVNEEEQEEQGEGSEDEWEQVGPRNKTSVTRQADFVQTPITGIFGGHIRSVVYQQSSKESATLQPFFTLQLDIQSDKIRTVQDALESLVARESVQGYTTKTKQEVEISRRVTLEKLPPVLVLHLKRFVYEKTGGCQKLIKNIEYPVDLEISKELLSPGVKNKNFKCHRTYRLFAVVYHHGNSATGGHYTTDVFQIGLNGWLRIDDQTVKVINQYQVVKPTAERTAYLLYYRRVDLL
Chain of UniProt Q9C035 (Q9C035 whole entry): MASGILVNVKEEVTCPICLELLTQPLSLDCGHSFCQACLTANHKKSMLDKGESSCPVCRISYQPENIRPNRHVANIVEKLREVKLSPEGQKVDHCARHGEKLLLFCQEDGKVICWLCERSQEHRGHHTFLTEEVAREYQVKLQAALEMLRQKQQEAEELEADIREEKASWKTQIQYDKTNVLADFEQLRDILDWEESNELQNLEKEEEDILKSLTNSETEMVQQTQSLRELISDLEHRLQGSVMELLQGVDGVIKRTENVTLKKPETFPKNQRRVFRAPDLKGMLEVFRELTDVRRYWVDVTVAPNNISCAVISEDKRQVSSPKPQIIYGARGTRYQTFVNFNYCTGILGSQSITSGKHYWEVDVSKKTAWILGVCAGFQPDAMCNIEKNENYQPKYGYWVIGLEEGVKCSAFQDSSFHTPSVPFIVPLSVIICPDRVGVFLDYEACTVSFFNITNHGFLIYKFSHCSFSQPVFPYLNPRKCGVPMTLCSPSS
Chain of UniProt Q9BZX2 (Q9BZX2 whole entry, looked up): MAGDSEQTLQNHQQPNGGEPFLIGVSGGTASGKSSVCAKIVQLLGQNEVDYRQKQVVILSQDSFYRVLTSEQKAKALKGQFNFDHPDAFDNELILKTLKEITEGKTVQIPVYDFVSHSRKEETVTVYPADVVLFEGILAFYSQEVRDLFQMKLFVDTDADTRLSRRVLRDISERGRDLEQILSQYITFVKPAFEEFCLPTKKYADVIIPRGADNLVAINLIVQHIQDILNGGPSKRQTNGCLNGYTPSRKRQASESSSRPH
Chain of UniProt P54578 (P54578 whole entry, looked up): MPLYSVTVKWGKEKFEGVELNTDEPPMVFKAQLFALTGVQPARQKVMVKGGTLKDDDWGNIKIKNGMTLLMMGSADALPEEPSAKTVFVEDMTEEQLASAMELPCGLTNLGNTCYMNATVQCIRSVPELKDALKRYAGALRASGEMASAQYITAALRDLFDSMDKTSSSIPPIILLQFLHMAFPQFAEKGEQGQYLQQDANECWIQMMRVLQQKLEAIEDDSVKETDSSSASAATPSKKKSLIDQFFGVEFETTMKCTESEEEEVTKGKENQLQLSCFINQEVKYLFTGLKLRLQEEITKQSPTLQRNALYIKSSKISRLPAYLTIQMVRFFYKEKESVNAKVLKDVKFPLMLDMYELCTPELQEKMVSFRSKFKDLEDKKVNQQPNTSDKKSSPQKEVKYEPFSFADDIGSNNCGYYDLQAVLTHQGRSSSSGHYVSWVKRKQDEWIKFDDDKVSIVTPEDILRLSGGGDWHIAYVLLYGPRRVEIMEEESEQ
Chain of UniProt P10599 (P10599 whole entry, looked up): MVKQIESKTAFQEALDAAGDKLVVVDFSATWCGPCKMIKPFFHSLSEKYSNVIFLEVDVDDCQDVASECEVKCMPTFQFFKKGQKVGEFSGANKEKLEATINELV

Target	probe-labelled cysteine peptide fold change (10 µM)	probe-labelled cysteine peptide fold change (50 µM)
UROS_P10746_119_IGLDTEGETCGNAEK (UniProt P10746)	-0.0553	-0.0029
UBR7_Q8N806_137_YNDNFFGLYCICK (UniProt Q8N806)	0.0481	-0.0777
TXNIP_Q9H3M7_170_VSCMFIPDGR (UniProt Q9H3M7)	0.0303	-1.26
USP3_Q9Y6I4_385_SFTDLEELDETELYMCHK (UniProt Q9Y6I4)	-0.114	-0.984
UCK2_Q9BZX2_197_PAFEEFCLPTK (UniProt Q9BZX2)	-0.0609	0.255
TTC39C_Q8N584_517_AVKDELCR (UniProt Q8N584)	-0.00819	-0.291
TRIM28_Q13263_221+229_HEPLVLFCESCDTLTCR (UniProt Q13263)	-0.0841	-0.368
USP3_Q9Y6I4_98_CDDFVVNDTK (UniProt Q9Y6I4)	-0.0308	-0.0909
UBR2_Q8IWV8_1717_GNPLHLCK (UniProt Q8IWV8)	-0.263	-1.31
UROS_P10746_143_ESSALPLLFPCGNLKR (UniProt P10746)	-0.128	-0.405
USP14_P54578_257_CTESEEEEVTK (UniProt P54578)	-0.254	-0.167
TYK2_P29597_736_NLVHGNVCGR (UniProt P29597)	-0.00731	-0.24
USP19_O94966_656+659_LVCPVCAK (UniProt O94966)	-0.159	-1.2
UBR7_Q8N806_155+158_RPYPDPEDEIPDEMIQCVVCEDWFHGR (UniProt Q8N806)	-0.195	-1.14
UBA6_A0AVT1_156_YQCVVLTEMK	0.126	0.104
TXNRD2_Q9NNW7_523_SGLDPTVTGCUG (UniProt Q9NNW7)	-1.15	-2.15
UBL7_Q96S82_66_LQESVPDPELIDLIYCGR (UniProt Q96S82)	-0.109	-0.328
USP10_Q14694_456_VQRPCTSTPMIDSFVR (UniProt Q14694)	-0.0395	-0.00663
USP9Y_O00507_674_DGQLWLCAPQAK (UniProt O00507)	-0.00329	-0.161
UNC45A_Q9H3U1_503_ALVGLCK (UniProt Q9H3U1)	0.0377	-0.217
TRIM25_Q14258_498_FTYCSQVLGLHCYK (UniProt Q14258)	-1.23	-2.92
UHRF2_Q96PU4_42_VWALFDVRPECQR (UniProt Q96PU4)	-0.064	0.118
TRIM56_Q9BRZ2_41_TLPCLHTYCQDCLAQLADGGR (UniProt Q9BRZ2)	0.238	0.113
TUBA3C_P0DPH7_4+20+25_MRECISIHVGQAGVQIGNACWELYCLEHGIQPDGQMPSDK<|>TUBA3D_P68363_4+20+25_MRECISIHVGQAGVQIGNACWELYCLEHGIQPDGQMPSDK<|>TUBA1B_Q6PEY2_4+20+25_MRECISIHVGQAGVQIGNACWELYCLEHGIQPDGQMPSDK<|>TUBA3E_Q9BQE3_4+20+25_MRECISIHVGQAGVQIGNACWELYCLEHGIQPDGQMPSDK (UniProt Q9BQE3+Q6PEY2+P68363+P0DPH7)	0.318	0.131
UBE2G2_P60604_75_FTCEMFHPNIYPDGR (UniProt P60604)	-0.0589	-0.214
VPS33B_Q9H267_259_CGSVDFGPEVTSSDK (UniProt Q9H267)	0.169	0.293

Target	probe-labelled cysteine peptide fold change (10 µM)	probe-labelled cysteine peptide fold change (50 µM)
TTC17_Q96AE7_725_CPECENSLK (UniProt Q96AE7)	0.113	0.453
USP48_Q86UV5_512+514_WLDESTPTKPIDNHACLCSHDK (UniProt Q86UV5)	-0.0825	-1.16
VPS13C_Q709C8_2289_GIEHSLIEENCGVVVESIQVTLECGLGHR (UniProt Q709C8)	-0.105	-0.0661
U2SURP_O15042_918_EKDECTPTRK (UniProt O15042)	-0.0489	0.231
UBR7_Q8N806_46_CSYSQGSVKR (UniProt Q8N806)	-0.118	-0.607
UBAP1_Q9NZ09_243_ATLDFKPLHKPNGFITLPQLGNCEK (UniProt Q9NZ09)	-0.239	-1.36
TXN2_Q99757_90+93_VVNSETPVVVDFHAQWCGPCK (UniProt Q99757)	-1.92	-2.07
VARS2_Q5ST30_549_QLWWGHQIPAYLVVEDHAQGEEDCWVVGR (UniProt Q5ST30)	0.149	0.141
TRIM33_Q9UPN9_582_GNMNCGAFQAHQMR (UniProt Q9UPN9)	-0.217	-0.598
VLDLR_P98155_251_CPASEIQCGSGECIHK (UniProt P98155)	-0.12	-0.248
USP40_Q9NVE5_1054_RIEICLEPLQK (UniProt Q9NVE5)	0.0209	-0.0411
USP22_Q9UPT9_171_KITSNCTIGLR (UniProt Q9UPT9)	-0.315	-0.757
TRAPPC6A_O75865_124_FLAFTCGLLR (UniProt O75865)	0.203	0.608
TRIM5_Q9C035_95_VDHCAR (UniProt Q9C035)	-0.107	-0.113
TRAPPC13_A5PLN9_327_LSLEAIPDTVNLEEPFHITCK (UniProt A5PLN9)	0.0844	0.00702
TRIM59_Q8IWR1_208_SFLTALCDVGNLINQEYTPQIER<|>IFT80_Q9P2H3-3_208_SFLTALCDVGNLINQEYTPQIER (UniProt Q9P2H3+Q8IWR1)	0.237	-0.00617
USP8_P40818_809_NCYQDDINR (UniProt P40818)	-0.199	-1.27
USP9X_Q93008_1061_AICLDHAK (UniProt Q93008)	0.267	0.565
TRIM59_Q8IWR1_10+13_MHNFEEELTCPICYSIFEDPR<|>IFT80_Q9P2H3-3_10+13_MHNFEEELTCPICYSIFEDPR (UniProt Q9P2H3+Q8IWR1)	-0.194	-1.63
TRIM13_O60858_106_GHLGQPLNIFCLTDMQLICGICATR (UniProt O60858)	0.0739	-0.215
TRMT1_Q9NXH9_621_GDQCCYSHSPPTPR (UniProt Q9NXH9)	-0.0265	-0.0659
UBR4_Q5T4S7_4890_KQQGYSTVSHFNIVHYDCHLAAVR (UniProt Q5T4S7)	0.0563	-0.151
TSPAN2_O60636_164_ESSEQVQPTCPK (UniProt O60636)	-0.411	-0.422
UHRF1BP1L_A0JNW5_398_NGWANELLHEFECNVEMLK (UniProt A0JNW5)	-0.0203	-0.158
TTF1_Q15361_445_KTQACLASK (UniProt Q15361)	-0.039	-0.411
UBR1_Q8IWV7_1603_NSLIELPDDYSCLLNQASHFR (UniProt Q8IWV7)	-0.114	-0.631

Target	probe-labelled cysteine peptide fold change (10 µM)	probe-labelled cysteine peptide fold change (50 µM)
TRANK1_O15050_1930_QHGCLLEAAR (UniProt O15050)	-0.0687	-0.106
VPS41_P49754_638_DSTHCPLEK (UniProt P49754)	-0.172	-0.152
UBA3_Q8TBC4_28_MAVDGGCGDTGDWEGR (UniProt Q8TBC4)	-0.245	-0.0349
USP16_Q9Y5T5_24_TVPIDDSSETLEPVCR (UniProt Q9Y5T5)	-0.224	-0.204
VCPIP1_Q96JH7_207+219_SQECLIPVHVDGDGHCLVHAVSR (UniProt Q96JH7)	-1.2	-1.48
TRMT10C_Q7L0Y3_78_SSVQEECVSTISSSKDEDPLAATR (UniProt Q7L0Y3)	-0.141	-0.518
USP13_Q92995_231_ENLWLNLTDGSVLCGK (UniProt Q92995)	0.0774	0.113
USP48_Q86UV5_652+658_KEEEELNFNEDILCPHGELCISENERR (UniProt Q86UV5)	-0.493	-1.42
TUBAL3_A6NHL2_322+323_YMACCLLYR<|>TUBA1B_P68366_315+316_YMACCLLYR<|>TUBA4A_Q9BQE3_315+316_YMACCLLYR (UniProt P68366+Q9BQE3+A6NHL2)	-0.349	-0.661
UBR4_Q5T4S7_2554_AVQCLNTSSK (UniProt Q5T4S7)	-0.27	-0.543
TRRAP_Q9Y4A5_3535_IYPYLVMNDACLTESR (UniProt Q9Y4A5)	-0.136	-0.0829
VPS26B_Q4G0F5_334_TPSQLSDNNCRQ (UniProt Q4G0F5)	-0.205	-0.321
TRAP1_Q12931_527_KDTEVLFCFEQFDELTLLHLR (UniProt Q12931)	0.143	0.314
TYSND1_Q2T9J0_17_AAEQAGCMVSASR (UniProt Q2T9J0)	0.0109	0.0758
UGGT1_Q9NYU2_1475+1479_SLPQEWLWCETWCDDASK (UniProt Q9NYU2)	-0.291	-0.0794
UBA7_P41226_68_NLVLMGVGSLTLHDPHPTCWSDLAAQFLLSEQDLER (UniProt P41226)	0.0506	0.33
TRIM25_Q14258_110_ASAPSPNAQVACDHCLK (UniProt Q14258)	-0.0981	-0.283
TRIM24_O15164_127+134_CPVCSQECAER (UniProt O15164)	0.118	-0.0216
UBN1_Q9NPG3_711_VGGVLCTEEK (UniProt Q9NPG3)	-0.0763	0.0664
UBA1_P22314_711_SLVLQRPQTWADCVTWACHHWHTQYSNNIR (UniProt P22314)	-0.12	0.238
UBR5_O95071_572_VGVLMESVWNMNDSCR (UniProt O95071)	-0.0405	0.0537
VPS16_Q9H269_763_SPIGYLPFVEICMK (UniProt Q9H269)	0.149	0.152
TXNL1_O43396_149_AGCECLNESDEHGFDNCLRK (UniProt O43396)	-0.189	-0.0731
USP34_Q70CQ2_3118_SNIRPPRPELNMCLLPTMVETSK (UniProt Q70CQ2)	0.146	-0.174
TXN_P10599_32_LVVVDFSATWCGPCK (UniProt P10599)	-0.415	-0.638
